Rows were chosen to be rich in hits. Some 8.3% of all compounds tested hit in one or more screens of this group.
Marburg entry inh: qHTS for inhibitors of binding or entry into cells for Marburg Virus; Marburg virus pseudotyped entry inhibition, cell reporter; Potency, µM (titrated, usually from 37.8 µM), hits mostly inhibitors; actives 1.8% (n = 300,000); calls by dose curve; tested in HEK293 cells
Giardia FBPA inh: qHTS Assay for Inhibitors of Fructose-1,6-bisphosphate Aldolase from Giardia Lamblia; actives 0.71% (n = 290,000); A8B2U2; purified Giardia FBPA; AID 2451, 2010; Potency, µM (highest dose often 59.6 µM), most hits filed as inhibitors; note: nearly all actives have a fitted effect of over 55% in size
Target sequence (A8B2U2 whole entry, looked up): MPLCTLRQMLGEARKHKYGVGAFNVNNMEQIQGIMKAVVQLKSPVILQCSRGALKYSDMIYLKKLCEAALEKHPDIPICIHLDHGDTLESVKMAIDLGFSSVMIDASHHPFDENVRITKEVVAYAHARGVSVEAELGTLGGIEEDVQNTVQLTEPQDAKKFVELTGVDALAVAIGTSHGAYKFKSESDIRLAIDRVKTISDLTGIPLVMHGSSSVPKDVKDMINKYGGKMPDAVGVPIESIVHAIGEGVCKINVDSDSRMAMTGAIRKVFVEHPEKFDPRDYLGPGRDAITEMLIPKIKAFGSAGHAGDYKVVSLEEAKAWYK
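40 nM FBPA preincubated 10 min at RT with compound (up to 57.5 uM final), then substrate plus GAPDH/TPI/NAD/arsenate coupling and diaphorase/resazurin added. Fluorescence read after 20 min at RT, 525/598 nm.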
FMDV antiviral: High Throughput Screening for Foot and Mouth Disease Virus Antivirals; FMDV antiviral cell-based qHTS; AID 1159524, 2015; actives 1.2% (n = 410,000); Potency, µM (doses to about 57.9 µM), usual class: inhibitors; calls by dose curve; tested in HEK293T cells; note: read-out not given here; nearly all actives have a fitted effect of over 45% in size
LASV entry inh: qHTS for Inhibitors of binding or entry into cells for Lassa Virus; Lassa virus pseudotype entry inhibition, cell reporter; Potency, µM (top dose mostly 37.9 µM), actives largely listed as inhibitors; actives 1.2% (n = 300,000); AID 540256, 2011; calls by dose curve; tested in HEK293 cells; note: nearly all actives have a fitted effect of over 50% in size
HCMV antiviral: qHTS Assay for inhibitors of the human cytomegalovirus (HCMV); HFF cells, HCMV-luciferase reporter, 72 h; stronger effect = lower value; activity change, negative = inhibition, % at 57.5 µM; AID 1259415, 2018; actives 4.5% (n = 410,000); in the data active = activity change below about -60%; inconclusive = no clear call, values can overlap the other calls; inactive = above about -39%
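Cell-based, HFFs, 1000 cells/well, 16 h 37C; cpds in DMSO + HCMV-luc, MOI 1 PFU/cell; 72 h 37C; OneGlo luminescence after 5 min RT; norm. to buffer vs Salinomycin 10uM.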
HCV inhibitor: qHTS Assay for Inhibitors of Hepatitis C Virus (HCV). Potency, µM (series often up to 41.8 µM), most hits filed as inhibitors. AID 651820, 2012. Huh7.5.1 HCVcc-Cre infection, luciferase reporter, 44 h. actives 3.4% (n = 340,000)
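A cell-based infection assay in which seeded cells (1,000 per well) receive test compound after 4 h, are inoculated with HCVcc-Cre at approximately 0.5 moi, and are incubated 44 h before luminescence detection.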
Numbers stand for hits; - = inactive; ? = inconclusive; . = no result given; ! = not active in a repeat; [ ] = remark or other dose. Unless noted, calls come from the whole dose curve; as a rule, active = well fitted curve in the direction sought with a large enough effect; inconclusive = small, poorly fitted or top-dose-only effect, or another doubt; inactive = no such curve, though single readings can be large; an effect the other way counts as inactive or inconclusive.

SMILES | Marburg entry inh | Giardia FBPA inh | FMDV antiviral | LASV entry inh | HCMV antiviral | HCV inhibitor
C/C(CCN1CCCc2nc(C)c(C)cc21)=N\O[C@H](C)CN1CCCc2nc(C)c(C)cc21 | - | . | . | . | . | .
CCc1nc(Nc2ccncc2)c2oc3ccccc3c2n1 | ? | - | - | - | -105 | ?
CC[C@H](C)[C@H](NC(=O)CNC(=O)[C@H](C)NC(=O)[C@H](C)N)C(=O)NCC(=O)N[C@H](C(=O)N[C@@H](CC(C)C)C(=O)N[C@H](C(=O)N[C@H](C(=O)O)C(C)C)[C@@H](C)O)[C@@H](C)CC | . | - | . | . | . | .
COC(=O)CC=C[C@@H](C)[C@H](OC)c1ccccc1Br | 0.6µM! | . | . | ? | . | .
CCc1nnc2n1N(C(C)=O)C(c1ccc(C(C)(C)C)cc1)=C(C(C)=O)S2 | . | . | ? | 11µM | -98 | .
Nc1ccccc1N1C(=O)c2ccccc2C1=O | . | . | . | . | - | .
CC1=C(C#N)C(=O)NC(=O)/C1=C\c1ccc(-c2cc(C)c(C)cc2[N+](=O)[O-])o1 | - | ? | ? | - | - | -
COc1cc(-c2nc3ccccn3c2NCc2ccccc2)ccc1SC1CCCCC1 | . | . | 22µM | . | . | ?
O=C(Nc1cccc([N+](=O)[O-])c1)c1cccc(C(=O)Nc2cccc([N+](=O)[O-])c2)c1 | . | - | - | . | - | -
COCc1cc(N2CCN(C(=O)OC(C)(C)C)C[C@H]2C)ccc1N1CC[C@@H](O)C1 | . | . | . | . | - | .
CCCn1c(=O)c2sccc2n2c(CCCC(=O)Nc3ccc(Oc4ccc(Cl)cc4)cc3)nnc12 | - | . | ? | ? | ? | .
NNC(=O)c1cc2cc3ccccc3nc2s1 | - | - | - | - | -66 | -
Cc1ccc(C(c2c(NC(=O)c3ccco3)sc(C)c2C)N2CCOCC2)cc1 (centres undefined) | . | . | - | . | - | .
COCCn1c(-c2cc(OC)c(OC)c(OC)c2)nc2oc3ccccc3c(=O)c2c1=O | ? | - | - | 5.8µM | -65 | ?
Cc1ccc2[nH]c3c(N4CCOCC4)ncnc3c2c1 | - | - | - | - | ? | ?
Cc1ccc(-n2nc(C)c3c(C(F)(F)F)cc(-c4cccnc4)nc32)cc1C | - | . | - | - | - | .
COc1ccc(C2=Nn3c(nnc3-c3cccc(OC)c3OC)SC2)cc1OC | . | - | . | . | . | .
CCCCCCCC/C=C\CCCCCCCC(=O)N[C@H](CO)Cc1ccc(O)cc1 | . | - | . | . | . | .
CCOc1ccc(Nc2oc(-c3ccc(Cl)cc3)nc2C#N)cc1 | 7.3µM | - | - | 16µM | - | ?
Cc1cc2c(NC3CCCCC3)ncnc2s1 | ? | ? | - | ? | ? | 10µM
Cc1cc2c(c(=O)o1)C1O[C@](c3ccsc3)(Cc3ccccc31)O2 | . | -[12.9 µM] | . | . | . | .
Oc1cc(-c2cccnc2)cc2cccnc12 | . | . | - | . | -94 | .
O=C(Nc1nc2ccccc2[nH]1)c1ccccc1F | 0.32µM | - | 3.2µM | 0.28µM | -79 | -
CCN1CCN(CCNC(=O)c2ccc(/C=C3\Sc4ccccc4N(Cc4ccccc4F)C3=O)cc2)CC1 | . | - | - | . | ? | 11.2µM
COC(=O)c1c(NC(=O)C(Cl)Cl)sc2c1C(C(=O)OC)CC2 (centres undefined) | . | - | ? | . | -62 | ?
SMILES | Marburg entry inh | Giardia FBPA inh | FMDV antiviral | LASV entry inh | HCMV antiviral | HCV inhibitor
Cn1cccc1C(=O)N1CCC2(CC1)CCN(C(c1ccccc1)c1ccccc1)CC2 | . | - | - | . | . | .
Cc1oc(-c2ccccc2NS(C)(=O)=O)nc1CN(C)Cc1ccc(Cl)cc1 | . | . | - | . | . | .
CCc1cccc(NC(=O)Cc2ccc(OC)c(OC)c2)c1 | ? | - | ? | ? | -82 | ?
CCCCc1nc2c(c3c1C[C@H](C)OC3)CN(C(=O)NCCc1c[nH]c3ccccc13)CC2 | . | -[12.9 µM] | . | . | . | .
Cc1ccc(C)c(CNC(=O)c2ccc3c(c2)nc2n3CCCCC2)c1 | . | . | - | 7.9µM | - | .
O=C(Cn1c(SCc2cccc(F)c2)nc2cccnc21)Nc1ccc(F)c(Cl)c1 | . | . | - | - | -73 | .
CNc1nc(C#N)nc(Nc2ccccc2)n1 | . | - | . | . | . | .
O=S(=O)(c1ccc(Cl)s1)N1CCN(C/C=C/c2ccccc2)CC1 | ? | ? | - | 23µM | - | -
N#Cc1ccccc1Cn1c(=O)n(-c2ccc(F)c(Cl)c2)c(=O)c2sccc21 | - | . | - | ? | - | .
CC(C)=CC1C(CO)C1(C)C (centres undefined) | . | - | - | . | . | .
CC(=O)Nc1ccc(NC2=Nc3ccccc3N3C2=Nc2c(c(C)nn2-c2ccccc2)C3c2ccccc2)cc1 (centres undefined) | ? | . | 10µM | ? | -99 | -
Cc1cc(NC(=O)C2CCCCC2)n(-c2nc3ccccc3[nH]2)n1 | - | - | - | ? | - | 4.5µM
CC(C)c1ccc(S(=O)(=O)N2CCN(Cc3cccc(F)c3)CC2)cc1 | . | . | - | - | - | .
CCCC[C@@H](CNC)NC[C@H](NCCCCC1CCCCC1)C(C)C | . | ? | - | . | -99.1 | -
CCOc1ccc(-n2c(SCc3cc(=O)oc4cc(C)c(C(C)C)cc34)nnc2-c2cccnc2)cc1 | - | - | - | - | -80.1 | ?
COc1ccc(-c2coc3c2c(C)cc2oc(=O)c(CC(=O)O)c(C)c23)cc1 | - | . | - | - | - | .
Cc1ccc(Sc2ccc(NC(=O)CCl)cc2)c(C)c1 | - | - | 32µM | ? | - | ?
O=c1[nH]c(=O)n(-c2cccc3ccccc23)c(O)c1C=NCc1ccc2c(c1)OCO2 | - | - | ? | - | -108 | -
COCCCNCCOCCOc1ccc(Cl)cc1C(C)(C)C | 5.8µM | - | - | ? | ? | ?
COc1ccccc1NC(=S)NC(=O)CCc1ccccc1 | ? | . | - | ? | - | -
Cc1ccc(NC(=O)CSc2nc3ncccc3[nH]2)cc1F | . | . | - | ? | - | .
COc1ccc2cc(CO)c(Cl)nc2c1 | - | - | - | - | - | -
CC(C)C[C@@H](CC(=O)N[C@H](CC(=O)N[C@@H]1CCNC[C@H]1C(=O)N[C@H](CC(=O)N[C@@H](CCC(=O)O)CC(=O)O)CC(C)C)C(C)C)NC(=O)[C@@H]1CNCC[C@H]1N | . | - | . | . | . | .

Compound activity (PubChem)
